From PubChem BioAssay (Tox21)
Inconclusive results are not listed. Where a call stands in place of a potency, no number is given. Values without a mark were called inactive. Activity calls are given as the source filed them. The call rests on the fitted dose curve; in most records, active means well fitted inhibition curve with a large enough effect in the signal ratio in the repeat runs (not every such curve was filed as active); inconclusive means weak or mixed curves, or effect the other way; inactive means flat fitted curve, though single readings scatter; the % refers to the signal ratio.

assay: cAMP Responsive Elements (CRE) small molecule antagonists, cell-based qHTS assay (AID 1963591); details: CRE-bla HEK293T, beta-lactamase FRET ratio; series mostly up to 92.4 µM
Text: U.S. Tox21 Program National Center for Advancing Translational Sciences [NCATS] Division of Preclinical Innovation [DPI] U.S. Environmental Protection Agency [EPA] National Institutes of Environmental Health Sciences [NIEHS] National Toxicology Program [NTP] U.S. Food and Drug Administration [FDA] Tox21 Assay Overview: CREB (cyclic-AMP Responsive Element Binding Protein) is a cellular transcription factor. It binds to certain DNA sequences called cAMP Responsive Elements (CRE) and regulates the transcription of the genes. […] This cell line can be used to find agonists/antagonists of the cyclic AMP signaling pathway. The activation of the report gene under culture conditions can be detected by fluorescence intensity. This cell line has been used to screen the Tox21 10K compound library to […].
Tox21 Assay Protocol Summary: CRE-bla Hek 293T cells were suspended in assay medium (DMEM containing 10% dialyzed FBS, 0.1 mM NEAA, 1 mM sodium pyruvate and 25 mM HEPES) and dispensed at 2,000 cells/4 uL /well into 1536-well black wall/clear bottom plates using a Multidrop Combi (ThermoFisher Scientific, Waltham, MA) dispenser. After the assay plates were incubated at 37 C/5% CO2 for 18 hrs, 23 nL of compounds dissolved in DMSO, positive controls or DMSO only was transferred to the assay plate by a pintool workstation (Kalypsys, San Diego, CA), followed by addition of 1 […] uL of 1.25uM NKH477 (0.25 uM as final concentration) in assay medium using a Flying Reagent Dispenser (Aurora Discovery, San Diego, CA). The plates were incubated at 37 C and 5% CO2 for 3 hrs. Then 1 uL of LiveBLAzer B/G FRET substrate (Invitrogen, Carlsbad, CA) was added to each well using Bioraptr Flying Reagent Dispenser (FRD, Aurora Discovery, San Diego, CA). The plates were incubated at room temperature for 2 h.
Potency means the concentration at half of the fitted maximal effect.

SMILES | Potency | activity change, negative = inhibition
CCCCCCCCCCCCN1CCCC1=O | inactive | 
c1ccccc1 | inactive | 
CCCCCC[C@@H](O)C/C=C\CCCCCCCC(=O)O | inactive | 
O=C1OC(=O)c2c(Br)c(Br)c(Br)c(Br)c21 | inactive | 
CC(=O)Nc1ccccc1O | inactive | 
O=CC=C(c1ccccc1)c1ccccc1 | 24.5 µM (active) | 
CCCCCCCCCCl | inactive | 
CCCOc1ccc2c(c1)CC[C@@H]1[C@@H]2CC[C@]2(C)C(OC)CC[C@@H]12 (stereo not given in full) | inactive | 
CCN(Cc1ccncc1)C(=O)C(CO)c1ccccc1 (stereo not given) | inactive | 
CN(C)c1ccc(C2(c3ccc(N(C)C)cc3)OC(=O)c3cc(N(C)C)ccc32)cc1 | inactive | 
NC(CCC(=O)O)C(=O)O (stereo not given) | inactive | 
C=C[Si](OCC)(OCC)OCC | inactive | 
N[C@@H](CCC(=O)N[C@@H](CS)C(=O)NCC(=O)O)C(=O)O |  | -10.5% [at 18.9 µM]
CC(C)N(C)C | inactive | 
CC(C)Nc1ccc(NC(C)C)c2c1C(=O)c1ccccc1C2=O | inactive | 
OC12N=C(c3ccccc3)SC1Cc1cc(Cl)ccc12 (stereo not given) | inactive | 
CCCCOC(=O)c1ccccc1C(=O)OCC(CC)CCCC (stereo not given) | inactive | 
CC(=O)OCC(C)OC(C)=O (stereo not given) | inactive | 
O=C1c2ccccc2C(=O)c2cc(S(=O)(=O)O)ccc21 | inactive | 
COc1cccc2sc(N)nc12 | inactive | 

SMILES | Potency | activity change, negative = inhibition
CN(C)CCCN(C)C |  | -6.12% [at 8.39 µM]
CCCCCCNC(=O)n1cc(F)c(=O)[nH]c1=O | inactive | 
CCCNC(C)C(=O)Nc1c(C)csc1C(=O)OC (stereo not given) | inactive | 
COc1cc(Cc2cnc(N)nc2N)cc(OC)c1OC | inactive | 
CC1=CCCC(C)(C)C12CCC(C)O2 (stereo not given) | inactive | 
Cc1nc([N+](=O)[O-])cn1-c1ccc([N+](=O)[O-])cc1 | inactive | 
O=C1c2ccccc2-c2ccccc21 | inactive | 
Cc1c(Cl)cccc1Cl | inactive | 
Oc1ccc(C2(c3ccc(O)cc3)CC3CC2C2CCCC32)cc1 (stereo not given) | 65.9 µM (active) | 
O=C1Nc2ccc([N+](=O)[O-])cc2C1=O | inactive | 
Brc1c(NC2=NCCN2)ccc2nccnc12 | inactive | 
CC(C)NC(=O)c1ccc(C=O)cc1 | inactive | 
CS(C)=O | inactive | 
CC(=O)SCC(CC(=O)c1ccc(C)cc1)C(=O)O (stereo not given) | inactive | 
CC1(C)[C@@H](OC(=O)CCC(=O)O)CC[C@]2(C)[C@H]3C(=O)C=C4[C@@H]5C[C@@](C)(C(=O)O)CC[C@]5(C)CC[C@@]4(C)[C@]3(C)CC[C@@H]12 | inactive | 
NC(N)=NCCC[C@H](N)C(=O)O |  | -3.28% [at 8.39 µM]
COc1ccc(C(=O)c2ccc(C)cc2)c(O)c1 | inactive | 
CCN1CCN(C(=O)N[C@@H](C(=O)N[C@@H]2C(=O)N3[C@@H]2SC(C)(C)[C@H]3C(=O)O)c2ccccc2)C(=O)C1=O | inactive | 
N=C(N)N | inactive | 
CC(=O)CCC1=C(C)CCCC1(C)C | inactive | 
